Measurements published in the supplement of paper PMC12350171.
Where a name gives a salt, the structure may show the parent alone. Unmarked numbers belong to inactive results.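 The calls were made as follows: active = AUC significantly below DMSO controls by Student t-fit with adjusted P under 0.01; inactive = not significantly reduced.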

test system: Haemophilus parainfluenzae; assay: growth AUC normalised to DMSO control (fraction of control); higher = less growth inhibition, active = hit call of the paper; settings: 20 µM
Method in brief: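 After two anaerobic passages, pathogens were added at a starting OD578 of 0.01 to pre-reduced mGAM plates holding compound at 20 μM with 1% DMSO; hemin and NAD were supplemented for Haemophilus parainfluenzae. Sealed with breathable membranes, plates were read at OD578 hourly for 24 h, in three biological replicates. The trapezoidal rule, applied up to the exponential-to-stationary transition, gave the growth-curve AUC, which was normalised to DMSO controls on the same plate.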

SMILES | growth AUC normalised to DMSO control
Nc1ccc(/N=N/c2ccccc2)c(N)n1 [Phenazopyridine hydrochloride] | 0.922
CC(=O)O[C@]1(C(C)=O)CC[C@H]2[C@@H]3C=C(C)C4=CC(=O)CC[C@@H]4[C@H]3CC[C@@]21C [Nomegestrol acetate] | 0.976
CN(C)C(=N)NC(=N)N [Metformin hydrochloride] | 1.03
CC[C@H]1OC(=O)[C@H](C)[C@@H](O[C@H]2C[C@@](C)(OC)[C@@H](O)[C@H](C)O2)[C@H](C)[C@@H](O[C@@H]2O[C@H](C)C[C@H](N(C)C)[C@H]2O)[C@](C)(O)C[C@@H](C)CN(C)[C@H](C)[C@@H](O)[C@]1(C)O [Azithromycin] | 0.0436 (active)
CC(=O)N1CCN(c2ccc(OCC3COC(Cn4ccnc4)(c4ccc(Cl)cc4Cl)O3)cc2)CC1 (stereo unspecified) [Ketoconazole] | 1.03
CNCCC(Oc1ccccc1OC)c1ccccc1 (stereo unspecified) [Nisoxetine hydrochloride] | 1.02
CC(C)(C)NCC(O)c1ccc(O)c(CO)c1 (stereo unspecified) [Salbutamol] | 0.895
Cn1ccnc1S [Methimazole] | 1.02
OCCN1C[C@H](O)[C@@H](O)[C@H](O)[C@H]1CO [Miglitol] | 0.925
CN(C)CCCN1c2ccccc2Sc2ccccc21 [Promazine hydrochloride] | 0.841
C#C[C@]1(O)CC[C@H]2[C@@H]3[C@H](C)CC4=C(CCC(=O)C4)[C@H]3CC[C@@]21C [Tibolone] | 0.966
CCN(CC)CCOC(=O)C(c1ccccc1)C1CCCCC1 (stereo unspecified) [Drofenine hydrochloride] | 0.992
C=C(CC)C(=O)c1ccc(OCC(=O)O)c(Cl)c1Cl [Ethacrynic acid] | 1.02
C[C@]12CCC(=O)C=C1CC[C@@H]1[C@@H]2[C@@H](O)C[C@@]2(C)[C@H]1CC[C@]2(O)C(=O)CO [Hydrocortisone] | 0.936
CC1(C)O[C@@H]2[C@@H](CO[C@@]3(COS(N)(=O)=O)OC(C)(C)O[C@@H]23)O1 [Topiramate] | 1.03
CCN(CC)C(=S)SSC(=S)N(CC)CC [Disulfiram] | 0.979
Nc1ncn(C2OC(CO)C(O)C2O)c(=O)n1 (stereo unspecified) [Azacytidine-5] | 0.781
O=C(CCCCCCC(=O)Nc1ccccc1)NO [Vorinostat] | 1.07
CNCC[C@@H](Oc1ccccc1C)c1ccccc1 [Tomoxetine hydrochloride] | 1.02
CN(C)CCCC1(c2ccc(F)cc2)OCc2cc(C#N)ccc21 (stereo unspecified) [Citalopram hydrobromide] | 1.01
Cn1c(=O)c2c(ncn2CC(O)CO)n(C)c1=O (stereo unspecified) [Diprophylline] | 0.994
Cn1c(=O)c2nc[nH]c2n(C)c1=O [Theophylline monohydrate] | 0.98
CC(=O)CC(c1ccc([N+](=O)[O-])cc1)c1c(O)c2ccccc2oc1=O (stereo unspecified) [Acenocoumarol] | 0.992
COc1ccccc1N1CCN(CCCNc2cc(=O)n(C)c(=O)n2C)CC1 [Urapidil hydrochloride] | 0.979
CCOc1ccccc1OC(c1ccccc1)C1CNCCO1 (stereo unspecified) [Reboxetine mesylate] | 1.01
O=S(=O)(O)c1cc(O)ccc1O [Ethamsylate diethylammonium salt] | 0.98
